Source: PubChem
Compounds with a hit are over-represented: about 0.1% of the library has one in this group of screens.
Eya2 phos inh = blocks the phosphatase activity of human Eya2 | O00167 | recombinant Eya2, OMFP fluorescence dephosphorylation (OMFP is methylfluorescein phosphate) | Potency, µM (doses to about 76.9 µM), inactives show at the top dose activity, negative = inhibition, actives largely listed as inhibitors | actives 0.006% (n = 330,000) | AID 488837
Target sequence (O00167 whole entry, looked up): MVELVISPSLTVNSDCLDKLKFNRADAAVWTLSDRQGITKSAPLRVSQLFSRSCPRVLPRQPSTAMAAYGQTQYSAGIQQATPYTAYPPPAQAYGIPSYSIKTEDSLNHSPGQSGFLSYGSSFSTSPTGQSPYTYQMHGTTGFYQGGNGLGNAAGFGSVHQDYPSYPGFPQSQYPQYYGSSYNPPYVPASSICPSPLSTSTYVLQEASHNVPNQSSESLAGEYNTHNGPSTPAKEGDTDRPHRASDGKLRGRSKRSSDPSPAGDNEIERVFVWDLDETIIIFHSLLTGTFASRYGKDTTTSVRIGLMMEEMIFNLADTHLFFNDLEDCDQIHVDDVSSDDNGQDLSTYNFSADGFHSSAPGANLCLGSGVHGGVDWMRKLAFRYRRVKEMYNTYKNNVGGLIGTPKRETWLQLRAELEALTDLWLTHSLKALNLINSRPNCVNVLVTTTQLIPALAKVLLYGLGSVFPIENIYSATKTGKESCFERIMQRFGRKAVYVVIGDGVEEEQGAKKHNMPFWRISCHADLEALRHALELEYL
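Eya2 (0.2 uM) preincubated 10 min at ambient with compound, then OMFP substrate added at 50 uM; 10 min reaction in 50 mM HEPES pH 7.5, 50 mM NaCl, 5 uM MgCl2, 0.05% BSA, 1 mM DTT. Fluorescence read at Ex 485/Em 525 nm.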
MmCpn inh = M. maripaludis TRiC chaperonin inhibition; purified Mm-Cpn ATPase, ADP Transcreener TR-FRET; Potency, µM (series often up to 76.9 µM), without a hit: top-dose activity, negative = inhibition, most hits filed as inhibitors; actives 0.031% (n = 330,000); AID 504842; also: nearly all actives have a fitted effect of over 80% in size
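Purified archaeal chaperonin (25 nM final) was preincubated with compound for 10 min at 37°C, then ATP (10 uM final) was added for 30 min at 37°C in Tris pH 7.4/KCl/MgCl2/DTT buffer. ADP was quantified by HTRF Transcreener TR-FRET.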
N370S GC = N370S glucocerebrosidase modulation, Gaucher chaperone candidate. Potency, µM (titrated, usually from 59.4 µM), without a hit: at the top dose activity change, negative = inhibition, hits mostly inhibitors. P04062. N370S GC spleen homogenate, 4MU-glucoside fluorescence. AID 2101. actives 0.092% (n = 330,000);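 also: 0% = full enzyme activity and -100% = no enzyme basal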
USP2a inh = blocks human ubiquitin-specific protease USP2a; O75604; Potency, µM (top dose mostly 38.3 µM), for inactives: top-dose activity change, negative = inhibition, usual class: inhibitors; AID 463254; actives 0.01% (n = 330,000); USP2 core, Ub-CHOP2 coupled fluorogenic reporter, 485/531;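 also: plate controls were DMSO wells for no effect and full inhibition by NEM control for full effect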
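Cell-free coupled assay: 10nM USP2 core preincubated 30min RT with compound in Tris-HCl pH 8.0/CaCl2/CHAPS buffer, then 25nM Ub-CHOP2 and 25nM reporter substrate; fluorescence (Ex 485/Em 531) read after 60min RT, normalized to NEM inhibition, concentration-response curves fitted.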
The depositor's hits bear a star; ? = inconclusive; . = no result shown; [ ] = another dose, or the depositor's remark. Calls follow the shape of the dose curve; as a rule, active = well fitted curve in the direction sought with a large enough effect; inconclusive = small, poorly fitted or top-dose-only effect, or another doubt; inactive = no such curve, though single readings can be large; an effect the other way counts as inactive or inconclusive. Unless noted, % is scaled to controls: 0 for no effect and ±100 for the full control effect; potency is read from the fitted curve at half-maximal effect.

SMILES	Eya2 phos inh	MmCpn inh	N370S GC	USP2a inh
O=S(=O)(O)c1cc(O)c2c(O)c(N=Nc3cc(Cl)ccc3O)c(S(=O)(=O)O)cc2c1	?	-15.2%	-8.6%	-13.5%
COc1ccc(-c2c(C3C4C=CCCC4(C)C(=O)N3Cc3ccccc3)ccc3ccccc23)cc1OC (configuration not stated)	.	.	-1.2%	.
CCCCCCCCCCCC	.	.	-2.4%	.
CCOc1ccc(C(c2c(NC(=O)c3ccccc3)sc(C)c2C)N2CCN(C)CC2)cc1 (configuration not stated)	-4.2%	-1.0%	15.8µM*	-0.1%
C#CCn1c(=NC(=O)CN2C(=O)CCC2=O)sc2cc(S(N)(=O)=O)ccc21	-2.1%	-1.4%	-4.4%	0.6%
CC(C)CCC[C@@H](C)[C@@H]1CC[C@H]2C3=CC=C4CC(O)CC[C@]4(C)[C@H]3CC[C@@]21C (some centres not stated)	.	.	-10.8%	.
COc1cc(C(C(=O)NC(C)(C)C)N(C(=O)CNC(=O)c2cccs2)c2ccccc2)cc(OC)c1OC (configuration not stated)	-29.3%	-0.1%	12.6µM*	2.8%
O=[N+]([O-])c1ccc(CCO)cc1	.	.	14.1%	.
CC(NC(=O)c1cccs1)C(c1cccs1)N1CCN(Cc2ccccc2)CC1 (configuration not stated)	-0.9%	0.7%	-7.9%	-0.9%
CN(C)c1ccc(N/C=C/C(=O)c2ccccc2)cc1	-21.1%	-9.9%	-8.8%	1.1%
Cc1cc(-c2ccc(N=Nc3c(S(=O)(=O)O)cc4cc(S(=O)(=O)O)cc(N)c4c3O)c(C)c2)ccc1N=Nc1c(S(=O)(=O)O)cc2cc(S(=O)(=O)O)cc(N)c2c1O	?	31.6µM*	-14.4%	10µM*
Cc1ccc(S(=O)(=O)Cn2nnnc2C(CC(C)C)N2CCN(C(=O)c3ccco3)CC2)cc1 (configuration not stated)	-2.6%	1.9%	?	-0.5%
CN1CCN(Cc2nc3ccccc3c(=O)n2Cc2nc(-c3ccc4ccccc4c3)cs2)CC1	-9.0%	-1.0%	11.2µM*	1.5%
O=C(Nc1nc(-c2cccs2)cs1)c1ccc(S(=O)(=O)N2CCCCC2)cc1	8.9%	44.7µM*	12.4%	2.1%
O=C(NCCN1CCOCC1)c1ccc(/C=C2\Sc3ccccc3N(Cc3ccccc3F)C2=O)cc1	-11.9%	-3.7%	1µM*	-2.1%
C[C@H]1Cc2c(COc3ccccc3)nc3c(c2CO1)CN(C(=O)c1cccnc1)CC3	.	.	-11.3%[12.8 µM]	.
Cc1ccn2c(Nc3ccc4c(c3)OCO4)c(-c3ccc(O)cc3)nc2c1	10.2%	-9.6%	15.8µM*	4.0%
Oc1ccccc1Nc1nc(NCc2ccco2)c2ccccc2n1	15.5%	-2.3%	?	1.9%
CCN(/C(N)=N/c1nc(C)cc(C)n1)c1ccccc1	1.0%	-0.9%	-23.5%	-0.5%
C#CCn1c(=NC(=O)c2cc(Cl)sc2Cl)sc2cc(S(N)(=O)=O)ccc21	-6.3%	50.1µM*	4.2%	1.9%
C=C1c2cccc(O)c2C(=O)C2C(=O)[C@]3(O)C(=O)C(C(N)=O)C(=O)[C@@H](N(C)C)[C@@H]3[C@@H](O)[C@H]12 (some centres not stated)	-2.4%	?	.	7.08µM*
O=C(O)c1cc(O)c2c(c1)[C@@H]([C@H]1c3cc(C(=O)O)cc(O)c3C(=O)c3c(O[C@@H]4O[C@H](CO)[C@@H](O)[C@H](O)[C@H]4O)cccc31)c1cccc(O[C@@H]3O[C@H](CO)[C@@H](O)[C@H](O)[C@H]3O)c1C2=O	?	-7.1%	.	2µM*
CCN1CCN(C(CC(C)C)c2nnnn2CS(=O)(=O)c2ccc(C)cc2)CC1 (configuration not stated)	-0.2%	2.1%	22.4µM*	0.8%
Cc1ccn2c(NCc3ccccc3)c(-c3cccs3)nc2c1	9.2%	-3.5%	11.2µM*	-2.4%
CCc1cc(C(c2ccccn2)N2CCN(C)CC2)c(NC(=O)c2ccccc2)s1 (configuration not stated)	-14.6%	2.7%	14.1µM*	3.4%
SMILES	Eya2 phos inh	MmCpn inh	N370S GC	USP2a inh
Cc1ccn2c(NC3CCCC3)c(-c3cccs3)nc2c1	-5.6%	-1.0%	-5.9%	-1.2%
CC(NC(=S)NCCc1ccccc1)C(c1cccs1)N1CCN(C)CC1 (configuration not stated)	6.4%	3.3%	11.2µM*	1.6%
CCCCc1cc(=O)oc2cc(OCC(=O)NCCN3CCOCC3)c(Cl)cc12	-3.1%	-5.4%	-4.4%	2.4%
COc1cc(C2Sc3ccccc3NC3=C2C(=O)OC3)cc(OC)c1OC (configuration not stated)	-2.8%	0.9%	-27.3%	-1.9%
CCc1ccc(C2C(C#N)=C(N)SC(N)=C2C#N)cc1	14.2%	-19.2%	6.0%	-1.8%
Cc1[nH]c2ccccc2c1C(=O)CSc1nc2ccccc2c(=O)n1CCCN1CCOCC1	3.2%	2.6%	10µM*	-0.4%
CC[C@H](C)[C@H](NC(=O)CNC(=O)[C@H](CCCNC(=N)N)NC(=O)[C@H](CO)NC(=O)[C@H](C)NC(=O)[C@H](Cc1ccc(O)cc1)NC(=O)[C@H](Cc1c[nH]c2ccccc12)NC(=O)[C@H](C)NC(=O)[C@@H]1CCCN1C(=O)[C@H](CC(N)=O)NC(=O)[C@@H](NC(=O)[C@H](CC(=O)O)NC(=O)[C@@H]1CCCN1C(=O)[C@@H](NC(=O)[C@H](CCCNC(=N)N)NC(=O)[C@@H](NC(=O)[C@H](CCC(=O)O)NC(=O)[C@H](CCSC)NC(=O)[C@H](CO)NC(=O)[C@H](Cc1cnc[nH]1)NC(=O)[C@H](CCCNC(=N)N)NC(=O)[C@H](Cc1cnc[nH]1)NC(=O)[C@@H](NC(=O)[C@H](CCCNC(=N)N)NC(=O)[C@@H](N)CO)[C@@H](C)O)[C@@H](C)CC)[C@@H](C)O)[C@@H](C)CC)C(=O)N[C@@H](CCCNC(=N)N)C(=O)N1CCC[C@H]1C(=O)N[C@H](C(=O)NCC(=O)N[C@@H](CCCNC(=N)N)C(=O)N[C@@H](Cc1ccccc1)C(N)=O)C(C)C	.	.	-4.1%	.
O=C(NC[C@@H]1CCCCN1)c1cc(OCC(F)(F)F)ccc1OCC(F)(F)F	.	.	-2.7%[21.6 µM]	.
CN(C)c1ccc(N/C=C/C(=O)C(C)(C)C)cc1	13.2%	22.4µM*	-4.9%	-0.3%
CCOC(=O)C1CCN(c2nc(-c3ccc(Br)cc3)cs2)CC1	.	1.3%	.	.
Cc1ccccc1Nc1nc(NCc2ccco2)c2ccccc2n1	-4.3%	-0.3%	20µM*	0.1%
CC(C)(C)c1cc(C(=S)N2CCN(CCO)CC2)cc(C(C)(C)C)c1O	-4.5%	2.5%	17.8µM*	-1.5%
Cc1ccc(NC(=S)Nc2cccc(-c3n[nH]c(=S)o3)c2)cc1	11.5%	50.1µM*	0.8%	6.4%
COc1ccc2sc(-c3ccc(S(C)(=O)=O)cc3)c(C(=O)NCCc3c[nH]c4ccccc34)c2c1	0.6%	28.2µM*	.	-5.0%
O=CN1CCc2c([nH]c3ccccc23)C1c1cccc2cccnc12 (configuration not stated)	.	.	-0.1%	.
